# Source: PubChem
# Only some compounds are listed: those with a hit (about 17% of all), similar ones and a draw of the others.
# DT40 TDP1 CPT: qHTS for Inhibitors of human tyrosyl-DNA phosphodiesterase 1 (TDP1): qHTS in cells in presence of CPT | AID 686979, 2013 | Potency, µM (highest dose often 46.2 µM), hits mostly inhibitors | chicken DT40 Tdp1-/-;hTDP1 cells + 20 nM CPT, ATP luminescence, 48 h | 420,000 compounds, 12% hits; also: nearly all actives have a fitted effect of over 55% in size
#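 Chicken DT40 Tdp1-/- cells stably complemented with human TDP1 were seeded at 400 cells/well in medium containing 20 nM camptothecin, exposed to pin-transferred compounds, and grown at 37 °C for at least 48 hr. Viability was read as ATP luminescence.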
# HepG2 tox: qHTS for Inhibitors of TGF-b: Cytotox Counterscreen; HepG2 CAGA-GFP viability, ATP luminescence, 18 h; Potency, µM (series often up to 46.1 µM), actives largely listed as cytotoxic; 410,000 compounds, 0.76% hits
#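 HepG2 CAGA-GFP cells (1000/well, DMEM with 1% FBS) received compound, then TGF-beta at 500 pg/mL final, and were incubated 18 hours at 37 degrees C. Viability was read by CellTiter-Glo luminescence. Media-only wells were set as complete cell-killing and DMSO as no toxicity.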
# TGFb inhibitor: qHTS for Inhibitors of TGF-b | Potency, µM (series often up to 46.1 µM), usual class: inhibitors | HepG2 CAGA-GFP TGF-b/SMAD3 reporter, GFP fluorescence, 18 h; TGF-beta stimulated, 500 pg/mL final | AID 588855, 2011 | 410,000 compounds, 1.2% hits; also: nearly all actives have a fitted effect of over 65% in size
#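 HEPG2 CAGA-GFP reporter cells (1000/well, DMEM with 1% FBS) received compounds, then recombinant TGF-beta at 500 pg/mL final for 18 hours at 37 degrees C. Per-cell GFP summed per well was normalised to unstimulated and stimulated DMSO controls before curve fitting.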
# HT1080 IDH1KD tx: qHTS for induction of synthetic lethality in tumor cells producing 2HG: qHTS for the HT-1080-IDH1KD cell line; HT-1080 IDH1 knockdown viability, ATP luminescence, 48 h; Potency, µM (series often up to 46.1 µM), hits mostly cytotoxic; 360,000 compounds, 2% hits; AID 686971, 2013
#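 CellTiter-Glo luminescence after 48 h compound exposure at 37 degrees C of IDH1-knockdown HT-1080 cells in 5% FBS RPMI. %Activity scaled between DMSO wells and cell-free media wells, with curves fitted and assigned curve classes.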
# HT1080NT lethal: qHTS for induction of synthetic lethality in tumor cells producing 2HG: qHTS for the HT-1080-NT fibrosarcoma cell line; Potency, µM (series often up to 46.1 µM), most hits filed as cytotoxic; 360,000 compounds, 1.6% hits; HT-1080-NT fibrosarcoma viability, CellTiter-Glo ATP luminescence, 48 h;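 also: NT is the 2HG producing partner of a matched IDH1 knockdown line; nearly all actives have a fitted effect of over 55% in size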
#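 750 cells/well, RPMI + 5% FBS; 2 h settle, compound pin-transfer, 48 h at 37 degrees C. CellTiter-Glo 10 min RT, luminescence. Normalized to DMSO and media-only wells.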
# TDP1 cell noCPT: qHTS for Inhibitors of human tyrosyl-DNA phosphodiesterase 1 (TDP1): qHTS in cells in absence of CPT; DT40 Tdp1-/- hTDP1 cells, no CPT, ATP luminescence, 48 h; Potency, µM (series often up to 46.2 µM), most hits filed as inhibitors; 420,000 compounds, 15% hits; also: nearly all actives have a fitted effect of over 55% in size
#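 Cells were dispensed at 400 per well, compounds added by pin tool, plates incubated ≥48 hr at 37 °C, then CellTiter-Glo added for 30 min at room temperature before luminescence reading. Line: DT40 Tdp1-/- complemented with hTDP1; camptothecin omitted.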
# Hits are given with their value; – = inactive; ? = inconclusive; · = no result shown; ! = not confirmed by another sample. Calls follow the shape of the dose curve; as a rule, active = well fitted curve in the direction sought with a large enough effect; inconclusive = small, poorly fitted or top-dose-only effect, or another doubt; inactive = no such curve, though single readings can be large; an effect the other way counts as inactive or inconclusive.
SMILES,DT40 TDP1 CPT,HepG2 tox,TGFb inhibitor,HT1080 IDH1KD tx,HT1080NT lethal,TDP1 cell noCPT
O=S(=O)(c1ccc(Cl)cc1)N1CCN(c2ncnc3sccc23)CC1,6.5µM,–,?,?,?,5.8µM
CC1(C)CC(=O)C=C(c2ccc(COC(=O)c3ccc(-c4ccccc4)cc3)cc2)C1=O,?,–,–,–,–,?
Cc1ccc(Cl)cc1NS(=O)(=O)c1ccc(N2CCCCS2(=O)=O)cc1,?,–,–,·,·,11.6µM
O=C(Nc1ccccn1)C1CCN(c2ncnc3c2nc2n3CCCCC2)CC1,2.31µM,–,–,–,–,?
CN1CCN(C(=O)/C=C\c2ccc(Cl)cc2)CC1,–,–,–,–,–,–
O=C(c1ccc(Nc2cccc(C(F)(F)F)c2)nc1)N1CCCC1,?,–,–,–,–,–
O=C(c1cccc(S(=O)(=O)N2CCOCC2)c1)N(Cc1nnc(-c2ccccc2Cl)o1)C1CC1,?,–,–,–,–,?
COc1cc2c(C(=O)N(C)c3cccc(C(F)(F)F)c3)cn(CC(C)C)c(=O)c2cc1OC,13µM,–,–,·,·,18µM
Cc1ccc(-c2ccc(CN3C(C(C)C)C(=O)N(Cc4cn(CC5CCCCC5)nn4)CCS3(=O)=O)cc2)cc1 (stereo not drawn),11.6µM,–,?,?,?,8.2µM
O=C(c1cc2cc(Br)ccc2o1)N1CCCCC1,?,–,–,–,–,21µM
COc1cccc(-c2cn3c(n2)sc2cc(C(=O)NC4CCCCCC4)ccc23)c1,?,–,?,·,·,?
CN(C)S(=O)(=O)c1cccc(NC(=S)NNC(=O)c2cc3ccccc3cc2O)c1,?,–,–,?,?,?
COc1ccc(-c2cc(C(F)(F)F)nc(SCC(=O)NCCc3ccccc3)n2)cc1OC,?,–,–,·,·,?
COc1ccc(C(=O)NCC(c2ccc3c(c2)OCO3)N2CCN(c3ccccc3F)CC2)cc1 (stereo not drawn),7.31µM,–,?,·,·,5.17µM
COC(=O)C[C@H]1CC[C@@H](NS(=O)(=O)c2ccc(C)cc2)[C@@H](CO)O1,–,·,·,–,–,–
COc1ccc(C=O)cc1COc1ccccc1F,?,–,–,?,–,?
COc1ccc(CCNC(=O)/C=C/c2ccco2)cc1,16.4µM,–,–,–,–,?
Cc1oc(-c2ccccc2Cl)nc1CSCC(=O)O,–,–,–,–,–,–
CCC1=C(OC(=O)N(CC)CC)N2C(=O)OC(=NCCc3c[nH]c4ccccc34)[C@]2(Cc2ccccc2)[C@H]2C1=CC[C@H]1C(=O)NC(=O)[C@H]12,?,–,?,?,?,16µM
COc1ccc(-c2nc3ncccc3o2)cc1NC(=O)c1cccs1,–,–,–,–,–,15µM
Cc1ccc(NC(=S)/C(C#N)=C2/Nc3ccccc3S2)cc1,29µM,–,20µM,–,?,23µM
CC(C)(C)c1ccc(S(=O)(=O)c2cn(CC(=O)Nc3ccccc3)c3ccccc3c2=O)cc1,?,–,?,·,·,?
O=C(CSC1=Nc2ccccc2N=C(c2ccc(F)cc2)C1)Nc1cccc(C(F)(F)F)c1,?,–,?,·,·,23µM
CC1O[C@@H](O[C@H]2C(Oc3cc(O)c4c(c3)OC(c3ccc(O)cc3)CC4=O)OC(CO)C(O)C2O)C(O)C(O)C1O (stereo partly drawn),–,·,·,·,·,–
COc1ccc(Cl)cc1NC(=O)CSc1cn(CC(=O)N2CCCCC2)c2ccccc12,21µM,–,–,·,·,21µM
SMILES,DT40 TDP1 CPT,HepG2 tox,TGFb inhibitor,HT1080 IDH1KD tx,HT1080NT lethal,TDP1 cell noCPT
CC(C)(C)c1csc(NC(=O)Cn2c(=O)oc3ccccc32)n1,16µM,–,–,–,–,?
Cc1ccc(S(=O)(=O)c2cn(Cc3ccccc3Cl)c3ccc(F)cc3c2=O)cc1,18.4µM,–,–,·,·,16.4µM
Clc1cccc(-c2cc3nc(NCCOc4ccccc4)ccn3n2)c1,–,–,–,–,–,–
C[C@@H]1COC(=O)[C@H](Cc2ccc(F)cc2)CC/C=C/C[C@@H](CC(=O)N[C@H](CO)Cc2ccccc2)C(=O)N1,?,–,–,–,–,?
Nc1ncnc2c1ncn2[C@@H]1O[C@H](C(=O)N2CCN(c3ccc(Cl)cn3)CC2)[C@@H](O)[C@H]1O,–,–,–,?,?,20.6µM
Cc1ccc(CC(=O)N2CCN(c3ccccn3)CC2)cc1,–,–,–,–,–,–
Cc1ccc(NC(=O)CCc2c(C)nc3ncnn3c2C)cc1Cl,–,–,–,·,·,–
O=C(CSc1nnnn1C1CCCCC1)Nc1nc2c(s1)CCCC2,15µM,–,–,–,–,21µM
Cc1onc(-c2c(F)cccc2Cl)c1C(=O)N=C(N)N1CCCC1,–,–,–,–,–,–
Cc1cc(C)c(NC(=O)Cn2c(=O)n(CCCCC(=O)NCc3ccccc3Cl)c(=O)c3ccccc32)c(C)c1,?,–,–,·,·,?
O=C(/C=C/c1ccc([N+](=O)[O-])s1)N1CCN(c2ccccc2)CC1,?,–,?,–,–,16µM
CCN(CC)C(=O)C1CCCN(c2ccccc2[N+](=O)[O-])C1 (stereo not drawn),–,–,–,–,–,–
CCc1cc2c(=O)c(-c3nc4ccccc4n3C)c(C)oc2c(CN2CCCCC2)c1O,26µM,–,–,–,–,?
Cc1ccc(CNC(=O)CN2C(=O)CSc3ccc(S(=O)(=O)N4CCCC4)cc32)cc1,–,–,–,·,·,?
CCc1ccc(NCc2cc3cc4c(cc3n(CC(=O)Nc3ccc(C)cc3)c2=O)OCO4)cc1,·,–,–,·,·,·
COC(=O)[C@@]12C[C@@H](CC(=O)N3CCOCC3)C(=O)N(Cc3ccc4c(c3)OCO4)C1=CCC(C)(C)C2,?,·,·,–,–,–
COc1ccc(CC(=O)NCCS(=O)(=O)N2CCN(c3ccccc3F)CC2)cc1OC,?,–,–,·,·,?
CN1c2ccccc2C(O)=C(C(=S)Nc2ccc(F)c(Cl)c2)S1(=O)=O,?,–,?,–,?,18.4µM
COc1ccccc1CNC(=O)C1CCN(S(=O)(=O)Cc2ccccc2)CC1,–,–,–,·,·,–
CCCOc1ccc(N2C(=O)CC(N3CCN(CCN=CC4C(=O)CC(C)(C)CC4=O)CC3)C2=O)cc1 (stereo not drawn),–,–,–,–,–,–
CCC(C)n1c(NC(=O)c2ccccc2)c(C#N)c2nc3ccccc3nc21 (stereo not drawn),18µM,–,?,16µM,18µM,13µM
CCN(CC)C(=O)C1CCN(Cc2cn(C)nc2-c2ccc(Oc3ccccc3)cc2)CC1,?,–,–,–,–,20.6µM
CC(=O)Nc1ccc(S(=O)(=O)N2CCN(S(=O)(=O)c3ccccc3)CC2)cc1,–,–,–,–,–,–
